GSIS activator = primary screen for activators of insulin secretion dependent on glucose, INS-1E cells, GLuc reporter luminescence; activation, % at 16.6 µM; INS-1E GLuc reporter insulin secretion, 2-3 h; 0.61% of 370,000 active;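 active = lowest replicate activation of at least 40%, so every replicate reaches that level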
HIV Env fusion = HIV envelope-mediated fusion inhibition; HeLa-JRFL Env/CEM21 cell fusion, luciferase; inhibition, % at 12.3 µM; 1.1% of 360,000 active;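 active = mean replicate inhibition score of at least 50 and every replicate individually at or above 50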
AF4-AF9 inh = blocks AF4 peptide binding to human AF9; AlphaScreen, biotin-AF4 peptide binding to FLAG-AF9; inhibition, % at 10 µM; 0.47% of 350,000 active;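 active = every replicate reaching a set inhibition limit, whatever the replicate mean, cut at about 25% in these data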
Target sequence (P42568 whole entry, looked up): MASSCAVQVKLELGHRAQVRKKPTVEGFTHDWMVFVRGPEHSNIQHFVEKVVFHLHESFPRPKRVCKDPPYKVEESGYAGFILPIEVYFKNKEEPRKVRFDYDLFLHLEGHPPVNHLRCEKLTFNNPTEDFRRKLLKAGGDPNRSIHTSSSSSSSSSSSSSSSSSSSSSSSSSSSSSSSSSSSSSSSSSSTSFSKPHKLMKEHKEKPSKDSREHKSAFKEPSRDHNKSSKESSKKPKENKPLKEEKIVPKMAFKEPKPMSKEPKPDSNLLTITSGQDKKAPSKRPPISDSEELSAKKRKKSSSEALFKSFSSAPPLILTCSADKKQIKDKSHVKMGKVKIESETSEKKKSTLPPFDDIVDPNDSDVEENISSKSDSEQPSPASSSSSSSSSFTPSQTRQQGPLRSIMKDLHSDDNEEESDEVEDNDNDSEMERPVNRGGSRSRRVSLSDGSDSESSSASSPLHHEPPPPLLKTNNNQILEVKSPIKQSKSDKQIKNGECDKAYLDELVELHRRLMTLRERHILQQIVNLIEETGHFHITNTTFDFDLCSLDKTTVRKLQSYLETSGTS
PGC1a acetyl inh = lowers PGC1a acetylation signal in U2OS cells; inhibition, % at 15.6 µM; AlphaScreen anti-acetyl-lysine; with virally co-expressed GCN5 acetyltransferase; 0.17% of 350,000 active;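 active = every replicate shows inhibition of at least 40%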
NSD2 inh = inhibitors of human histone methyltransferase NSD2 | O96028 | NSD2 peptide methylation, AlphaScreen, 120 min | inhibition, % at 12.5 µM | 0.54% of 310,000 active | AID 743445; in the data active = inhibition above about 50%
Of the large screens only hits and unclear results are named; the others gave an inactive call; [ ] = remark or other dose. Only some compounds are listed: those with a hit (about 2.1% of all), similar ones and a draw of the others.

CCCC(=O)Nc1ccc2c(c1)OC[C@@H](C)N(Cc1cncnc1)C[C@@H](C)[C@@H](OC)CN(C)C2=O	AF4-AF9 inh 44 (no result: HIV Env fusion, NSD2 inh)
O=C(C[C@H]1C[C@H]2c3cc(NC(=O)c4ccc5c(c4)OCO5)ccc3O[C@H]2[C@@H](CO)O1)NCc1ccc(Oc2ccccc2)cc1	none (no result: NSD2 inh)
Nc1cccc2cc(S(=O)(=O)O)ccc12	NSD2 inh 128.7
CC(C)[C@H]1C(=O)N[C@H](c2ccccc2)CC=CC[C@H](C)Oc2ccccc2C(=O)N1C (mixture of isomers)	none (no result: HIV Env fusion, AF4-AF9 inh, PGC1a acetyl inh, NSD2 inh)
Cc1ccc(CS(=O)(=O)c2ncc(Cl)c(C(=O)Nc3ccc(OC(F)F)cc3)n2)cc1	none (no result: PGC1a acetyl inh)
CC1=NN(c2ccccc2)C(=O)/C1=C\C=C\c1ccccc1	none (no result: GSIS activator)
COc1cccc(S(=O)(=O)N[C@@H]2CC[C@H](CC(=O)NCc3ccncc3)O[C@@H]2CO)c1	HIV Env fusion 56[16.7 µM] (no result: NSD2 inh)
COc1cccc(CNC(=O)N[C@@H](CC(C)C)C(=O)O)c1	GSIS activator 50 (no result: HIV Env fusion, AF4-AF9 inh)
COc1cc(N)c(Cc2nccc3cc(OC)c(OC)cc23)cc1OC	none
COc1cc(S(=O)(=O)NC2CCCCC2)ccc1Cl	none (no result: HIV Env fusion, AF4-AF9 inh)
CCOc1ccc(NC(=O)/C(C#N)=C/c2ccc(N3CCCC3)c(C)c2)cc1	GSIS activator 115 (no result: AF4-AF9 inh)
O=C(NC(NC(=S)Nc1ccccc1C(=O)O)C(Cl)(Cl)Cl)c1ccco1 (centres undefined)	none (no result: HIV Env fusion, PGC1a acetyl inh)
CCCC#Cc1ccc2c(c1)[C@@H]1[C@@H](CCN1S(=O)(=O)c1ccc(F)cc1)[C@@H](CO)N2C	none (no result: HIV Env fusion, NSD2 inh)
O=C(CC(NC(=O)c1ccccc1)c1ccccc1)NCc1ccccc1 (centres undefined)	none
CCN(C[C@H]1N[C@@](CC)(C(=O)OC)[C@H]2C(=O)N(Cc3ccccc3)C(=O)[C@@H]12)C(=O)c1ccc(F)cc1	HIV Env fusion 55.7 (no result: NSD2 inh)
CCC(CC)COC(=O)C1=C(C)NC(=O)NC1c1cccc([N+](=O)[O-])c1 (centres undefined)	HIV Env fusion 62
Cc1c(NC(=S)N/C(=N/S(=O)(=O)c2ccccc2)c2ccccc2)c(=O)n(-c2ccccc2)n1C	GSIS activator 44
O=C(C[C@@H]1C[C@@H]2c3cc(NC(=O)c4ccc5c(c4)OCO5)ccc3O[C@@H]2[C@@H](CO)O1)NCc1ccc(Oc2ccccc2)cc1	HIV Env fusion 70.7[16.7 µM] (no result: NSD2 inh)
O=[N+]([O-])c1ccc(-c2nc(NCC3CCCO3)c3ccccc3n2)cc1 (centres undefined)	GSIS activator 44 (no result: AF4-AF9 inh, PGC1a acetyl inh)
c1cc(-c2ccc(C3[C@H]4CNC[C@@H]3N4CC3CCOCC3)cc2)ccn1 (some centres undefined)	none (no result: HIV Env fusion, NSD2 inh)
O=C(c1ccccc1)[C@@H]1[C@@H](C(=O)c2ccc(F)cc2)[C@@]2(C(=O)Nc3ccccc32)[C@H]2c3ccccc3C=CN12	HIV Env fusion 71 (no result: NSD2 inh)
C[C@H]1CCCCO[C@H](CN(C)Cc2ccc3c(c2)OCO3)[C@@H](C)CN([C@@H](C)CO)C(=O)c2cc(NC(=O)Nc3ccc(C(F)(F)F)cc3)ccc2O1	HIV Env fusion inconclusive, PGC1a acetyl inh 79 (no result: NSD2 inh)
COc1ccc(NC(=O)CCCC2=NS(=O)(=O)c3ccccc3N2)cc1	none (no result: NSD2 inh)
C=CCNc1nc(Nc2ccc(OC)cc2OC)nc(OCC)n1	none (no result: GSIS activator, AF4-AF9 inh)
N=C1CCC(=N)c2c1c(O)c1ccccc1c2O	NSD2 inh 66.0 (no result: GSIS activator, HIV Env fusion, AF4-AF9 inh)
Cc1ccc(NC(=O)CSc2nnc(-c3cnccn3)n2Cc2ccco2)cc1	none (no result: GSIS activator, AF4-AF9 inh)
O=Nc1c(O)ccc2cc(S(=O)(=O)O)ccc12	none (no result: GSIS activator, HIV Env fusion, AF4-AF9 inh)
CN(C)/C=N/c1c(C#N)cnn1-c1ncnc2sc(-c3ccccc3)cc12	GSIS activator 74 (no result: HIV Env fusion, AF4-AF9 inh, PGC1a acetyl inh)
COc1ccc(N2C(=O)c3ccc(C(=O)OC(C)C)cc3C2=O)cc1	none (no result: GSIS activator, AF4-AF9 inh)
COc1ccc(CNCCC(c2ccc(OC(C)C)cc2)C(C)C)cc1OC (centres undefined)	HIV Env fusion 77 (no result: AF4-AF9 inh)
CCN(C[C@H]1N[C@@](CC)(C(=O)OC)[C@H]2C(=O)N(Cc3ccccc3)C(=O)[C@@H]12)C(=O)Nc1ccc(OC)cc1	HIV Env fusion 87.1 (no result: NSD2 inh)
Cc1ccc(C(=O)c2cnc3ccccc3c2-c2ccccc2)cc1	HIV Env fusion 83 (no result: GSIS activator, AF4-AF9 inh)
Cc1noc(C)c1S(=O)(=O)N(C)C[C@@H]1Oc2ccc(NC(=O)Nc3ccc(F)cc3)cc2CC(=O)N([C@@H](C)CO)C[C@@H]1C	HIV Env fusion 55[16.7 µM] (no result: NSD2 inh)
C[C@@H]1CN([C@H](C)CO)C(=O)c2cccc(NS(=O)(=O)c3ccc(F)cc3)c2O[C@H]1CN(C)Cc1ccc(C(F)(F)F)cc1	none (no result: NSD2 inh)
Cc1sc2nc(C3CC3)nc(SCC(=O)N3CCc4ccccc4C3)c2c1C	HIV Env fusion 55 (no result: GSIS activator, AF4-AF9 inh, PGC1a acetyl inh)
COc1ccc(/C=C/c2cc(C(=O)O)c3ccccc3n2)cc1	none
Cc1cccc(COC[C@H](Cc2ccccc2)N2CCN(C(=O)c3cccc(Cl)c3)CCC2=O)c1	HIV Env fusion 75 (no result: PGC1a acetyl inh, NSD2 inh)
O=C1c2cccnc2C(Nc2cccc(F)c2)N1Cc1ccco1 (centres undefined)	GSIS activator 70
Cc1ccc(S(=O)(=O)N2CCOCC2)cc1C(=O)Nc1ccc2c(c1)OCCO2	none (no result: HIV Env fusion)
COc1ccccc1C(OC(=O)c1cccs1)C(=O)NCC1CCCO1 (centres undefined)	GSIS activator 56.9 (no result: AF4-AF9 inh)
C[C@@H]1CN([C@@H](C)CO)C(=O)c2cccc(NC(=O)Nc3ccc(C(F)(F)F)cc3)c2O[C@H]1CN(C)Cc1ccc(Cl)c(Cl)c1	GSIS activator 44, HIV Env fusion 85[16.7 µM] (no result: NSD2 inh)
CCSc1nnc(CSc2ncccn2)n1C	none (no result: PGC1a acetyl inh, NSD2 inh)
COc1cc2cc(C[C@H](C)O)oc(=O)c2cc1OC	none (no result: AF4-AF9 inh, NSD2 inh)
CCN(CC)CCN(C(=O)c1ccc(C(=O)c2ccccc2)cc1)c1nc2c(OC)cccc2s1	AF4-AF9 inh 27
CN(C)CC#Cc1ccc([C@H]2[C@H]3CN(CC4CC4)CCCCN3[C@H]2CO)cc1	none (no result: HIV Env fusion, NSD2 inh)
O=C(O)c1ccc(OS(=O)(=O)c2cccc(C(F)(F)F)c2)cc1	GSIS activator 73
c1ccc(Oc2ccccc2-c2cc(NCCc3cccnc3)n3nccc3n2)cc1	GSIS activator 53 (no result: PGC1a acetyl inh)
COc1ccc(S(=O)(=O)N2CCCN(CC(=O)Nc3ccc(NC(C)=O)cc3)CC2)cc1	none
O=C(N/N=C(\c1ccccc1)c1ccccn1)c1cccc([N+](=O)[O-])c1	none (no result: GSIS activator, HIV Env fusion, AF4-AF9 inh, NSD2 inh)
CSc1cccc(N2CC(C(=O)NCCN3C(=O)S/C(=C\c4cccnc4)C3=O)CC2=O)c1 (centres undefined)	PGC1a acetyl inh 75.2
CS(=O)(=O)c1ccc(Cl)c(NC(=O)CN2CCCC2c2ccc3c(c2)OCCCO3)c1 (centres undefined)	HIV Env fusion 61.3 (no result: GSIS activator)
CC(=O)c1cccc(N(CC(=O)Nc2ccc(S(=O)(=O)N3CCOCC3)cc2)S(C)(=O)=O)c1	none (no result: PGC1a acetyl inh)
CCCCCCCCNCCS(=O)(=O)NCCCCCCCC	GSIS activator 682 (no result: HIV Env fusion, PGC1a acetyl inh, NSD2 inh)
COc1ccccc1NS(=O)(=O)c1cccc(C(=O)N/N=C/c2c(C)nn(-c3ccccc3)c2N2CCCC2)c1	GSIS activator 73 (no result: HIV Env fusion, PGC1a acetyl inh)
O=C(NCc1ccco1)c1ccc(Cn2c(=O)c3ccccc3n(Cc3cccc(Cl)c3)c2=O)cc1	HIV Env fusion 89 (no result: GSIS activator, AF4-AF9 inh)
Cc1cccc2sc(N(CCCN(C)C)C(=O)c3sc4ccccc4c3Cl)nc12	none (no result: AF4-AF9 inh)
O=C(Nc1cccc(S(=O)(=O)N2CCOCC2)c1)C1CCCCN1S(=O)(=O)c1ccccc1 (centres undefined)	none (no result: PGC1a acetyl inh)
CCN(CC(=O)Nc1c(F)cccc1F)C(=O)CSCC(=O)Nc1ccc(OC)cc1	none (no result: PGC1a acetyl inh)
O=C(NCCC1=CCCCC1)N[C@@H](Cc1ccccc1)C(=O)O	none (no result: GSIS activator, HIV Env fusion, AF4-AF9 inh)
CCN(CC)CCNc1cc(C)c(C#N)c2nc3ccccc3n12	none
O=C(O)CCCCNCc1ccccc1	none (no result: GSIS activator, AF4-AF9 inh, NSD2 inh)
CCCCn1c(C(C)NC(=O)CCC)nc2ccccc21 (centres undefined)	none (no result: GSIS activator, NSD2 inh)
O=C(NC[C@H]1CC[C@@H]2[C@@H](CN2S(=O)(=O)c2ccccc2[N+](=O)[O-])O1)Nc1ccccc1	none (no result: GSIS activator, HIV Env fusion, NSD2 inh)
O=C(Nc1ccccc1)OCCCc1ccccc1	none
COc1ccc(OC)c(NC(=O)Nc2ccc(Cl)cc2)c1	none (no result: GSIS activator, HIV Env fusion, AF4-AF9 inh, NSD2 inh)
Cc1noc(C)c1NC(=O)Nc1cccc2c1O[C@@H](CN(C)C(=O)Nc1c(C)noc1C)[C@H](C)CN([C@H](C)CO)C2=O	none (no result: NSD2 inh)
